In PubChem BioAssay AID493170 (National Center for Advancing Translational Sciences (NCATS), 2011):
Inconclusive results are not listed. Activity calls are given as the source filed them. Calls follow the shape of the dose curve; as a rule, active = well fitted inhibition curve with a large enough effect; inconclusive = small, poorly fitted or top-dose-only effect, or effect the other way; inactive = flat fitted curve, though single readings scatter.

target: Ubiquitin carboxyl-terminal hydrolase 2 (Homo sapiens) (UniProt O75604); assay: Ub-rhodamine 110 based assay for inhibitors Ubiquitin-specific Protease USP2a; conditions: USP2a Ub-rhodamine110 cleavage, fluorescence; series mostly up to 38.3 µM; activity change, negative = inhibition: at the top concentration; also: nearly all actives have a fitted effect of over 50% in size
Sequence (O75604 whole entry, looked up): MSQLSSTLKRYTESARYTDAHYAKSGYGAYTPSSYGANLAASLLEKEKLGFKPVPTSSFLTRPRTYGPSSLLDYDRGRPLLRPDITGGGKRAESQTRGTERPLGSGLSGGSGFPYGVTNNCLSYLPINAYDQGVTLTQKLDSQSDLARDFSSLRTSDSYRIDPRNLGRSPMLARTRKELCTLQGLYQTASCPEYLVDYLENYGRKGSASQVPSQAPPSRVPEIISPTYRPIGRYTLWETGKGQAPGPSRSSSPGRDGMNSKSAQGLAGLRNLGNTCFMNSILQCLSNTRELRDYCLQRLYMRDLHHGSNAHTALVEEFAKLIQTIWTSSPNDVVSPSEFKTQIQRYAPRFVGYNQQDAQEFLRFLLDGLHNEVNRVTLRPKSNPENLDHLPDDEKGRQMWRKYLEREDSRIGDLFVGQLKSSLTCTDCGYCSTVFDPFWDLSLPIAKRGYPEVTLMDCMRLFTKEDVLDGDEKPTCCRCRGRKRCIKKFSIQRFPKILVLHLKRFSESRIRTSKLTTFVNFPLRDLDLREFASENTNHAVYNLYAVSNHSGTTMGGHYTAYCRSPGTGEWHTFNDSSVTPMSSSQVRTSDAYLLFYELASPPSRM
Outline: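 Kinetic fluorescence (485/531 nm) read each minute over 7 min after adding Ub-Rhod110 (150 nM final) to USP2a (5 nM final). The enzyme had 30 min RT exposure to compounds beforehand in Tris pH 8.0 buffer with CaCl2, CHAPS and beta-ME.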
% is scaled to controls: 0 for no effect and ±100 for the full control effect; potency is read from the fitted curve at half-maximal effect.

Activity change, negative = inhibition, inactive:
O=C(C[n+]1cccc(C(=O)N/N=C/c2ccc(Br)cc2)c1)c1ccccc1 -2.35%
Cc1nc2cc3ccccc3cc2c(=O)[nH]1 -20.4%
O=C(COC(=O)c1ccc(F)c(S(=O)(=O)N2CCOCC2)c1)c1ccccc1 -0.0271%
Cc1ccccc1N=C1NC(=O)CS1 1.95%
COc1ccc(CCN2C(=O)/C(=C\c3ccco3)SC2=S)cc1OC -10.5%
CCCOC(=O)CCCCC1SCC(NC(=O)OC)C1NC(=O)OC (centres undefined) 6.99%
CN(c1ccccc1)S(=O)(=O)c1ccc(Cl)c(C(=O)NCCc2c[nH]c3ccccc23)c1 -14.8%
COC(=O)c1c(NC(=O)c2cccnc2)sc(C)c1C 0.753%
Cc1ccc(Nc2nc(N)nc(CN3CCN(C(=O)c4ccco4)CC3)n2)cc1Cl -14.7%
CCOc1ccc2[nH]c(=O)c(CN(CCc3ccccc3)C(=O)c3cnccn3)cc2c1 -0.958%
Cc1c(C(=O)NCc2c(F)cc(F)cc2F)oc2ccc(S(=O)(=O)N3CCOCC3)cc12 -5.76%
Cc1cc(NC(=O)c2cccc(S(=O)(=O)N(C)C)c2)n(-c2ccccn2)n1 -14.6%
Cc1ccc(C(C)C)c(OCc2nn(CC(=O)c3ccc(OC(F)F)cc3)c3[n+]2CCCCC3)c1 -4.28%
COc1ccc(N(C(=O)C(C)C)S(=O)(=O)c2ccc(Cl)cc2)cc1 -17.7%
Cc1ccc(C(=O)N/C(=C/c2ccco2)C(=O)Nc2cccc(C(=O)O)c2)cc1 1.46%
COc1ccc(OCC(=O)Nc2ccccc2OC)cc1 4.57%
CCOC(=O)Cn1c(=O)oc2cc(S(=O)(=O)Nc3cc(Cl)ccc3OC)ccc21 -6.33%
O=C(N/N=C1\CC(c2ccccc2)Oc2ccccc21)c1ccc(O)cc1 (centres undefined) -26.4%
C=CC[C@H](CC(=O)N[C@H](CO)Cc1ccccc1)C(=O)N[C@H](COC(=O)[C@@H](CC=C)CC(=O)OC(C)(C)C)Cc1c[nH]c2ccccc12 -11.3%
COc1ccccc1-n1c(SCC(=O)Nc2ccc(C)cc2)nc(O)cc1=O 1.74%
Cc1[nH]c2ccccc2c1C(c1ccccn1)c1c(C)[nH]c2ccccc12 -17%
COC(=O)c1[nH]c(=O)c2ccccc2c1OCc1ccccc1 5.2%
Cc1ccc(S(=O)(=O)Nc2ccc(N3CCOCC3)cc2)cc1 -7.65%
O=C(NCCCN1CCCC1=O)c1cccc(N2CCCC2=O)c1 0.745%
COc1ccc2[nH]c(=O)c(CN(C)C(=O)C3CCCCC3)cc2c1 -4.5%
CCc1cc2cccc(C)c2nc1SCC(=O)N1CCN(C(=O)c2ccco2)CC1 -16.4%
Cn1nc(CC(=O)NCc2ccc(F)cc2)c2ccccc2c1=O -3.88%
NC(=O)C[C@@H]1N[C@]2(C(=O)Nc3ccccc32)[C@@H]2C(=O)N(c3cc(C(F)(F)F)ccc3Cl)C(=O)[C@H]12 -1.09%
CCOC(=O)N1CCN(C(=O)CN(c2cccc(C)c2)S(=O)(=O)c2ccccc2)CC1 2.09%
COc1cc(C(=O)OCC(=O)Nc2c(F)c(F)c(F)c(F)c2F)cc(OC)c1OC 0.379%
CC(=O)c1ccc(NC(=O)CC(NCCC2=CCCCC2)C(=O)O)cc1 (centres undefined) 7.73%

Potency, active:
Cc1ccc(OCC(=O)Nc2ccc(N3CCCC3)cc2)cc1C 10 µM
C/C(=N/NC(=O)c1cc2ccccc2cc1O)C1C(=O)c2ccccc2C1=O 1.78 µM
CC1(C)Cc2c(C#N)c(N3CCN(C(=O)c4ccco4)CC3)nc(-c3ccco3)c2CS1 8.91 µM
CCN(CC)S(=O)(=O)c1ccc(-c2nnc(SCC(=O)Nc3ccc4c(c3)OCO4)o2)cc1 10 µM
COc1ccc(NC(=O)c2cc(-c3ccco3)nc3ccccc23)cc1S(=O)(=O)N1CCOCC1 4.47 µM
O=C(O[C@@H]1OC2COC(=O)c3cc(O)c(O)c(O)c3-c3c(cc(O)c(O)c3O)C(=O)O[C@@H]([C@H]1O)[C@@H]2O)c1cc(O)c(O)c(O)c1 3.16 µM
COc1ccc(/C=N\NC(=O)c2cc(O)c(O)c(O)c2)cc1COc1ccc(C(=O)OCC(C)C)cc1 2.82 µM
CCOc1ccc(C=NNc2ccc(S(=O)(=O)Nc3ccccc3C(=O)O)cc2[N+](=O)[O-])cc1 2.82 µM
